We go through 55 molecules from PubChem BioAssay AID651957 (The Scripps Research Institute Molecular Screening Center, 2012).

Structures are written as SMILES. About 620 (0.17%) of roughly 370,000 compounds were called active. The list comes from a sample in which actives are over-represented; it also holds similar structures and randomly drawn compounds. A number with no mark means an inactive call.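 The calls were made as follows: active = inhibition above the mean inhibition of all tested compounds plus 3 SD, set per campaign (cut at about 52% in these data); inactive = the rest.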

In this assay the target is Nuclear receptor coactivator 2 (Homo sapiens) (UniProt Q15596). Description: inhibition of GAL4-SRC2 driven luciferase reporter, primary screen, SRC2 inhibitor project, cell-based, luminescence (AID 651957).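 Also: 0% = DMSO treated cells and 100% = cells given Gossypol at 36 µM.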 The settings on record: HEK293 GAL4-SRC2 luciferase reporter, at 9 µM, hits give high values. (In general: In a reporter assay the amount or activity of a reporter protein is the signal.)
Chain of Nuclear receptor coactivator 2 (Homo sapiens) (Q15596 whole entry, looked up, the tested form may be a part): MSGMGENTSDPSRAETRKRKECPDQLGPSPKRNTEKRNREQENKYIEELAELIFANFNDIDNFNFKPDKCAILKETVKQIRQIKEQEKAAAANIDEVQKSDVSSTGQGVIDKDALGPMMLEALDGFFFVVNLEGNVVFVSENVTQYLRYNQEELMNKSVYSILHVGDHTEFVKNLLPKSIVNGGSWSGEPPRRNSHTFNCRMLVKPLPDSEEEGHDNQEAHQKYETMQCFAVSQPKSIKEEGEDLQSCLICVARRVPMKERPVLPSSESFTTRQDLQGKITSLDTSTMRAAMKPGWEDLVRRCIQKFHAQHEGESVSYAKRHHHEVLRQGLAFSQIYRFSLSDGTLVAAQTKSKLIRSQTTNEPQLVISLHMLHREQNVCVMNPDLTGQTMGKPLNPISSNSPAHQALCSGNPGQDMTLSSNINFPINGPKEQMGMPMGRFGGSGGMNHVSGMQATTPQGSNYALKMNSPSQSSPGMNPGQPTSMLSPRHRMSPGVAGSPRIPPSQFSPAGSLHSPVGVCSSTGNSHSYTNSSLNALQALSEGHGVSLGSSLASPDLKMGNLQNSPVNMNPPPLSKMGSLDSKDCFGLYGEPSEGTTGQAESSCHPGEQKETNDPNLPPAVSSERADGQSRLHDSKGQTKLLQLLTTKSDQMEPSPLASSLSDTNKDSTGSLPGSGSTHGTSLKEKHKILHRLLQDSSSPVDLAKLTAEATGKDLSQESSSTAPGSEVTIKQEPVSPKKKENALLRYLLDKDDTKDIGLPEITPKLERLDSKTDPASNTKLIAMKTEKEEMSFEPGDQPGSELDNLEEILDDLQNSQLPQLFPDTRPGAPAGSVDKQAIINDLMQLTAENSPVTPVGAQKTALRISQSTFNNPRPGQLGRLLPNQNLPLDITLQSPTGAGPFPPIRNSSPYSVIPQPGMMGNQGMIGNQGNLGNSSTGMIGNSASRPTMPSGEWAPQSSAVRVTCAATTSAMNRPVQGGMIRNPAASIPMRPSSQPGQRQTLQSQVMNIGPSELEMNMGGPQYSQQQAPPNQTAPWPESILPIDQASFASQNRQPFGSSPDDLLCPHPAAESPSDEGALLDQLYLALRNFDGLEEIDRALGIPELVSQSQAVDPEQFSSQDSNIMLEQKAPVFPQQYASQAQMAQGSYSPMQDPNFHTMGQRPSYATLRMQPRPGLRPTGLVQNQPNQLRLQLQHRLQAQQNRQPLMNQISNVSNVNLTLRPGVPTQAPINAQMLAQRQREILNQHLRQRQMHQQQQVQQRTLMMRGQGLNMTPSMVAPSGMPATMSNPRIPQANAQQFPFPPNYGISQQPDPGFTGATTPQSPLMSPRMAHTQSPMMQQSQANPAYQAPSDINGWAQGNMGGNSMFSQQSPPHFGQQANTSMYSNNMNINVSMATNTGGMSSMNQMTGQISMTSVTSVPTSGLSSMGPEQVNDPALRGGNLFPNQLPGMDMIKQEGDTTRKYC
By inhibition is commonly meant the drop in the measured response relative to a control, in per cent. As for `O=C1NC(c2ccccc2)Cc2ccncc21` (stereo not given), the inhibition was 58.9% (active). For `CC1(C)Cc2c(sc3nc(SCC(=O)NCc4ccccc4)n(-c4ccccc4)c(=O)c23)CS1`, the inhibition is -9.11%. Turning to `COc1ccc2c(c1)CN1CN(CCc3ccccc3)S(=O)(=O)CC21` (stereo not given), the inhibition is 5.4%. With `Cc1csc(NC(=O)CN2CCCCCC2)n1`, the inhibition was -13.9%. Next, `CC(=O)OC12CCCN(C1)/C(=C/c1ccncc1)C2` (stereo not given): 12.7%; `Cc1[nH]n(C(N)=S)c(=O)c1N=Nc1ccc(Cl)cc1Cl`: -13.3%; `OCCN1CCN(C(=S)c2ccc(-c3ccccc3)cc2)CC1`: 71.1% (active). As for `CCCCn1c(N)c(N(Cc2ccccc2OC)C(=O)COc2cc(C)ccc2Cl)c(=O)[nH]c1=O`, the inhibition was -2.7%.

As to `C=CCN=C1NC(c2cccc(C(F)(F)F)c2)C(C(=O)OC)=C(C)N1C` (stereo not given), the inhibition is -11.9%. `Cc1ccc(NC(=O)Nc2cc(C)nn2-c2ccccc2)cc1`: the inhibition is -32.3%. As to `CN(C)S(=O)(=O)c1ccc(NC(=O)COC(=O)Cn2[nH]c(=O)c3ccccc3c2=O)cc1`, the inhibition is 10.7%.

Take `O=C(COC(=O)c1cnccn1)Nc1cccc2ccccc12`: the inhibition was -4.93%. Under `O=C(COC(=O)c1cnccn1)Nc1ccc(Cl)cc1C(F)(F)F` stands -47.6%. Consider `CN(C)[C@H]1CCN(c2cccc3c2S(=O)(=O)N2CC[C@H](C2)O3)C1`, for which the inhibition was -9.6%. For the molecule `CCOC(=O)C(C(=O)c1ccccc1)C(c1ccccc1)c1nccc2ccccc12` (stereo not given), the inhibition is 14.8%. For the molecule `CCOC(=O)[C@]12CCCC3=C1N(CCC3)C(=O)[C@@H](CC(=O)N1CCSCC1)C2`, the inhibition was 12.6%. As for `CCOC(=O)[C@]12CCCC=C1N(Cc1ccc(OC)cc1)C(=O)[C@@H]2CC(=O)NCc1cccs1`, the inhibition is 7.23%. Under `Cc1ccc(S(=O)(=O)N(C)CC(=O)N2CCc3ccccc32)cc1` stands -6.78%. With `CC(=O)c1cc(-c2ccc3ccccc3c2)c(=O)n2c1CCC2`, the inhibition is -32.7%. Next, `COc1cc(Cl)c(C)cc1NC(=O)COC(=O)c1cc(SC)ccc1Cl`: -3.4%; `CC(C)N1CCCCC(NC(=O)C(C)(C)C)C1=O` (stereo not given): 11.4%; `C=CCOc1ccc(/C=C2\SC(=S)N(CCC(=O)O)C2=O)cc1`: 85.7% (active). In the case of `COc1cc(C(=O)Nc2cc(C(F)(F)F)ccc2N2CCOCC2)ccc1O`, the inhibition was -7.29%. Under `Cc1cc(OCCCC(=O)NCCN2C(=O)S/C(=C\c3cccnc3)C2=O)ccc1Cl` stands -14.1%; under `Cc1cccc(NC(=O)c2nc(S(=O)(=O)Cc3ccccc3)ncc2Cl)c1`, 64.1% (active). Under `O=C(NC1CCCCN(Cc2cccc(C(F)(F)F)c2)C1=O)c1ccccc1I` (stereo not given) stands 18.9%; under `C=CCOc1ccc(C(=O)Nc2ccccc2C(=O)N2CCCC2)cc1`, -24.2%. In the case of `COc1ccc2cc(C(=O)O)n(CC(=O)c3ccccc3)c2c1`, the inhibition is -12.1%. Under `O=C(COC(=O)CN1C(=O)C2CCCCC2C1=O)Nc1ccc(F)c(F)c1F` (stereo not given) stands -13.3%.

`O=C(c1ccco1)N(Cc1nc2ccccc2c(=O)[nH]1)C1CCCC1`: the inhibition is 2.27%. Regarding `Cc1ccccc1NC(=O)c1nn(-c2ccc(F)c(F)c2)ccc1=O`, the inhibition was 1.35%. As for `N#C/C(=C/c1ccc(Cl)cc1)NC(=O)c1ccccc1`, the inhibition is -29%. In the case of `OCC[C@H]1C[C@H](O)[C@@H](O)[C@]2(CCc3ccccc3O2)O1`, the inhibition is 3.27%. `Cc1ccc(CSc2nnc(SCC(=O)NN=Cc3cc(Br)ccc3F)s2)cc1`: the inhibition is 15%. For the molecule `CCOC(=O)c1ccccc1NS(=O)(=O)c1c(C)nc2sccn2c1=O`, the inhibition is -4.6%. `CCOC(=O)[C@]12CCCCC/C=C\1N(Cc1ccc(OC)cc1)C(=O)[C@H]2CC(=O)N1CCOCC1`: the inhibition is 8.19%. Consider `O=C(CCS(=O)(=O)c1ccccc1)Nc1ccc(Cl)c(Cl)c1`, for which the inhibition was -2.79%. Take `Nn1c(SCC(=O)Nc2ccc(S(N)(=O)=O)cc2)nnc1-c1n[nH]c2c1CCC2`: the inhibition is 10.6%. As to `CC(CCN1CCC(C(O)(c2ccccc2)c2ccccc2)CC1)Oc1ccc(C(F)(F)F)cc1` (stereo not given), the inhibition was -7.91%.

Consider `CCC(CO)Nc1cccc2c1S(=O)(=O)N(Cc1cn(Cc3ccccc3C(F)(F)F)nn1)Cc1ccccc1O2` (stereo not given), for which the inhibition is -19.2%. Under `C[C@H](NC(=O)C1CC(=O)N(c2ccc3c(c2)OCO3)C1)C(=O)NCc1ccco1` (stereo not given in full) stands -21.3%; under `CC(C)CC(CCc1ccccc1)OS(N)(=O)=O` (stereo not given), -15.3%. Regarding `COc1ccc(-c2cc(-c3nnc(SCc4ccc([N+](=O)[O-])cc4)n3N)[nH]n2)cc1`, the inhibition is -26.2%. As to `Cc1ccccc1NC(=O)COC(=O)c1ccc(Sc2ncn[nH]2)c([N+](=O)[O-])c1`, the inhibition was -15.7%. For the molecule `O=C(CN1C(=O)c2ccccc2S1(=O)=O)N1CCc2ccccc21`, the inhibition is 73.3% (active). Take `COC(=O)C1=C(C)N(Cc2ccc(C(F)(F)F)cc2)C(=NCc2ccc(C(F)(F)F)cc2)NC1c1cccc(Cl)c1` (stereo not given): the inhibition is -4.35%.

In the case of `CCC(C)(C(=O)NC1CCCCC1)N(C)C(=O)c1ccc2c(c1)OCO2` (stereo not given), the inhibition is -11.6%. For `NS(=O)(=O)c1ccc(CCNC(=O)CN2C(=O)c3ccccc3S2(=O)=O)cc1`, the inhibition is 1.66%.

For the molecule `COc1ccc(S(=O)(=O)N2CCc3ccccc32)cc1C(=O)Nc1cc(S(C)(=O)=O)ccc1Cl`, the inhibition was -10.2%. On to `CC(OC(=O)CN1C(=O)C2CCCCC2C1=O)C(=O)Nc1ncc(Cl)cc1Cl` (stereo not given), for which the inhibition is 1.55%. Next, `COc1ccc(-n2c(SCC(=O)Nc3ccc(C)c(Cl)c3)nc3ccccc3c2=O)cc1`: -1.63%; `CCCOc1ccc(F)cc1-c1cc(C(=O)Nc2ccc(F)cc2)[nH]n1`: 0.04%.

Regarding `CC(C)CNc1cccc2c1S(=O)(=O)N(Cc1cn(Cc3ccc(Cl)cc3)nn1)Cc1ccccc1O2`, the inhibition was 26.6%. As to `COc1ccc(CN2C(=O)N3Cc4cc(OC)ccc4C3CS2(=O)=O)cc1` (stereo not given), the inhibition was 15.8%. For `CN(c1ccc(OCC(=O)OCC(=O)Nc2cccc([N+](=O)[O-])c2)cc1)S(=O)(=O)c1ccc(F)cc1`, the inhibition was 5.05%.
